Data from PubChem BioAssay (NCATS).
Results filed as inconclusive are left out. Active and inactive are the calls of the source. Calls come from the whole dose curve; as a rule, active = well fitted curve in the direction sought with a large enough effect; inconclusive = small, poorly fitted or top-dose-only effect, or another doubt; inactive = no such curve, though single readings can be large; an effect the other way counts as inactive or inconclusive.

Assays:
[1] = qHTS of pediatric cancer cell lines to identify multiple opportunities for drug repurposing: Primary screen for TC32 cells (AID 1347089); note: nearly all actives have a fitted effect of over 60% in size; for activity change, negative = cytotoxic: % is set by controls: 0 for no effect and ±100 for the full control effect
Outline: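 A viability screen of TC32 cells was run over 48 h, with primary MIPE doses spanning 0.78 nM–46 µM and NPC doses 0.59 nM–46 µM. ATP luminescence (CellTiter-Glo) served as the read-out.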

[2] = qHTS of pediatric cancer cell lines to identify multiple opportunities for drug repurposing: Primary screen for DAOY cells (AID 1347090); note: nearly all actives have a fitted effect of over 55% in size;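 for activity change, negative = cytotoxic: series mostly up to about 46 µM; plate controls were DMSO for no effect and bortezomib for full effect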
Outline: (§1)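 Cell viability, CellTiter-Glo luminescence; 500-1,000 cells/well, 8- or 11-point titration, 48 h compound exposure at 37 degrees C, 5% CO2. Controls: DMSO neutral, bortezomib 2.3 µM final as positive.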

[3] = qHTS of pediatric cancer cell lines to identify multiple opportunities for drug repurposing: Primary screen for SJ-GBM2 cells (AID 1347091);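 for activity change, negative = cytotoxic: plate controls were DMSO neutral control for no effect and bortezomib for full effect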
Outline: as §1

[4] = qHTS of pediatric cancer cell lines to identify multiple opportunities for drug repurposing: Primary screen for A673 cells (AID 1347092); note: nearly all actives have a fitted effect of over 45% in size; for activity change, negative = cytotoxic: % is set by controls: 0 for no effect and ±100 for the full control effect
Outline: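 Titration-based qHTS on A673 cells: MIPE compounds spanned 11 points (0.78 nM to 46 µM final), NPC compounds 8 points (0.59 nM to 46 µM final). Viability after 48 h was measured by ATP luminescence.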

[5] = qHTS of pediatric cancer cell lines to identify multiple opportunities for drug repurposing: Primary screen for SK-N-MC cells (AID 1347093);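 for activity change, negative = cytotoxic: series mostly up to about 46 µM; plate controls were DMSO neutral control for no effect and bortezomib for full effect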
Outline: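 Metabolically active cells were quantified by ATP-dependent luminescence (CellTiter-Glo, 15 min at room temperature) following 48 h treatment. Cells had been plated at 500-1,000 per well and settled for 5 h beforehand.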

[6] = qHTS of pediatric cancer cell lines to identify multiple opportunities for drug repurposing: Primary screen for BT-37 cells (AID 1347094);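 for activity change, negative = cytotoxic: series mostly up to about 57 µM; plate controls were DMSO for no effect and bortezomib for full effect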
Outline: (§2)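 Luminescence from CellTiter-Glo served as readout of metabolically active cells after 48 h compound exposure. Titrations: MIPE 11-point, from 0.78 nM; NPC 8-point, from 0.59 nM (final). Concentration-response curves came straight from the primary screen.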

[7] = qHTS of pediatric cancer cell lines to identify multiple opportunities for drug repurposing: Primary screen for NB-EBc1 cells (AID 1347095);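 for activity change, negative = cytotoxic: plate controls were DMSO neutral control for no effect and bortezomib for full effect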
Outline: as §2

[8] = qHTS of pediatric cancer cell lines to identify multiple opportunities for drug repurposing: Primary screen for U-2 OS cells (AID 1347096); note: nearly all actives have a fitted effect of over 50% in size;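 for activity change, negative = cytotoxic: plate controls were DMSO wells for no effect and bortezomib positive control wells for full effect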
Outline: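 Cells (500-1,000/well) rested 5 h, then received compounds for 48 h; metabolically active cells were measured by CellTiter-Glo luminescence. Final concentrations spanned up to 46 µM (MIPE, 11-point) or 0.59 nM-46 µM (NPC, 8-point) in primary screens, 11-point in follow-ups.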
Potency is the fitted concentration of half-maximal effect.

COc1cccc(OC)c1C(=O)N[C@@H]1C(=O)N2[C@@H]1SC(C)(C)[C@@H]2C(=O)O
inactive: Potency [1] | Potency [2] | Potency [3] | Potency [4] | Potency [5] | Potency [6] | Potency [7] | Potency [8]

CNC(=O)CN(CCN(CCN(CC(=O)[O-])CC(=O)NC)CC(=O)[O-])CC(=O)[O-].O.[Gd+3]
inactive: Potency [1] | Potency [2] | Potency [3] | Potency [4] | Potency [5] | Potency [6] | Potency [7] | Potency [8]

COc1cc(OC)cc(OC)c1
inactive: Potency [1] | Potency [2] | Potency [3] | Potency [4] | Potency [5] | Potency [6] | Potency [7] | Potency [8]

NC[C@H]1O[C@H](O[C@H]2[C@H](O[C@@H]3O[C@H](CO)[C@@H](O)[C@H]3O)C(O)[C@H](N)C[C@@H]2N)[C@H](N)[C@@H](O)[C@@H]1O (some centres undefined)
inactive: activity change, negative = cytotoxic [1] 6.72% [at 9.17 µM] | activity change, negative = cytotoxic [2] 6.37% [at 9.22 µM] | activity change, negative = cytotoxic [3] 15.5% [at 9.22 µM] | activity change, negative = cytotoxic [4] -0.207% [at 9.22 µM] | activity change, negative = cytotoxic [5] -3.87% [at 9.22 µM] | activity change, negative = cytotoxic [6] 10.7% [at 11.5 µM] | activity change, negative = cytotoxic [7] 28.9% [at 9.22 µM] | activity change, negative = cytotoxic [8] 11.5% [at 9.22 µM]

CC1(C)OC[C@@H](COC(=O)CCc2ccc(OC[C@@H](O)CNCCNC(=O)N3CCOCC3)cc2)O1
inactive: Potency [1] | Potency [2] | Potency [3] | Potency [4] | Potency [5] | Potency [6] | Potency [7] | Potency [8]

Oc1cc(O)c2c(c1)O[C@H](c1ccc(O)c(O)c1)[C@H](O)C2
inactive: Potency [1] | Potency [2] | Potency [3] | Potency [4] | Potency [5] | Potency [6] | Potency [7] | Potency [8]

O=C(O)CCCCC(=O)O
inactive: Potency [1] | Potency [2] | Potency [3] | Potency [4] | Potency [5] | Potency [6] | Potency [7] | Potency [8]

NCCC(O)(P(=O)(O)O)P(=O)(O)O
inactive: Potency [1] | Potency [2] | Potency [3] | Potency [4] | Potency [5] | Potency [6] | Potency [7] | Potency [8]

Cc1cc2c(cc1CC(=O)c1sccc1S(=O)(=O)Nc1onc(C)c1Cl)OCO2
inactive: Potency [1] | Potency [2] | Potency [3] | Potency [4] | Potency [5] | Potency [6] | Potency [7] | Potency [8]

CN=C(NC#N)NCCSCc1csc(N=C(N)N)n1
inactive: Potency [1] | Potency [2] | Potency [3] | Potency [4] | Potency [5] | Potency [6] | Potency [7] | Potency [8]

NC[C@H]1O[C@H](O[C@H]2[C@H](O)[C@@H](O[C@H]3O[C@H](CO)[C@@H](O)[C@H](N)[C@H]3O)[C@H](N)C[C@@H]2N)[C@H](N)[C@@H](O)[C@@H]1O
inactive: Potency [1] | Potency [2] | Potency [3] | Potency [4] | Potency [5] | Potency [6] | Potency [7] | Potency [8]

O=c1[nH]c(=O)n([C@H]2CCCO2)cc1F
inactive: Potency [1] | Potency [2] | Potency [3] | Potency [4] | Potency [5] | Potency [6] | Potency [7] | Potency [8]

COC(=O)[C@@H]1CC2=CC(=O)CC[C@]2(C)[C@@]23O[C@@H]2C[C@@]2(C)[C@@H](CC[C@@]24CCC(=O)O4)[C@H]13
inactive: Potency [1] | Potency [2] | Potency [3] | Potency [4] | Potency [5] | Potency [6] | Potency [7] | Potency [8]

Cc1ncc(CSSCc2cnc(C)c(O)c2CO)c(CO)c1O
inactive: Potency [1] | Potency [2] | Potency [3] | Potency [4] | Potency [5] | Potency [6] | Potency [7] | Potency [8]

CC(=O)OCC(=O)[C@@]1(OC(C)=O)[C@@H](C)C[C@H]2[C@@H]3C[C@H](F)C4=CC(=O)C=C[C@]4(C)[C@@]3(F)[C@@H](O)C[C@@]21C
inactive: Potency [1] | Potency [2] | Potency [3] | Potency [4] | Potency [5] | Potency [6] | Potency [7] | Potency [8]

CC(=O)CC(c1ccc([N+](=O)[O-])cc1)c1c(O)c2ccccc2oc1=O (centres undefined)
inactive: Potency [1] | Potency [2] | Potency [3] | Potency [4] | Potency [5] | Potency [6] | Potency [7] | Potency [8]

O=C(O)CNC(=O)c1ccccc1
inactive: Potency [1] | Potency [2] | Potency [3] | Potency [4] | Potency [5] | Potency [6] | Potency [7] | Potency [8]

CC(=O)Nc1c(I)cc(I)c(C(=O)O)c1I
inactive: Potency [1] | Potency [2] | Potency [3] | Potency [4] | Potency [5] | Potency [6] | Potency [7] | Potency [8]

NC(=O)CC[C@@H]1NC(=O)[C@H](Cc2ccccc2)NC(=O)[C@H](Cc2ccc(O)cc2)NC(=O)CCSSC[C@@H](C(=O)N2CCC[C@H]2C(=O)N[C@@H](CCCN=C(N)N)C(=O)NCC(N)=O)NC(=O)[C@H](CC(N)=O)NC1=O
inactive: Potency [1] | Potency [2] | Potency [3] | Potency [4] | Potency [5] | Potency [6] | Potency [7] | Potency [8]

CCN1CCN(c2cc3c(cc2F)c(=O)c(C(=O)O)cn3C2CC2)CC1
inactive: Potency [1] | Potency [2] | Potency [3] | Potency [4] | Potency [5] | Potency [6] | Potency [7] | Potency [8]

CN(C)C(=S)SC(=S)N(C)C
inactive: Potency [3]
active: Potency [1] 3.74 µM | Potency [2] 0.841 µM | Potency [4] 0.668 µM | Potency [5] 0.001 µM | Potency [6] 24.6 µM | Potency [7] 10.6 µM | Potency [8] 1.68 µM

Cc1ccc(Nc2c(F)cccc2Cl)c(CC(=O)O)c1
inactive: Potency [1] | Potency [2] | Potency [3] | Potency [4] | Potency [5] | Potency [6] | Potency [7] | Potency [8]

C[C@]12CCC(=O)C=C1CC[C@H]1[C@@H]3CC[C@](O)(C(=O)CO)[C@@]3(C)C[C@H](O)[C@@]12F
inactive: Potency [1] | Potency [2] | Potency [3] | Potency [4] | Potency [5] | Potency [6] | Potency [7] | Potency [8]

CC(O)(P(=O)(O)O)P(=O)(O)O
inactive: Potency [1] | Potency [2] | Potency [3] | Potency [4] | Potency [5] | Potency [6] | Potency [7] | Potency [8]

COc1cc(C(=S)N2CCOCC2)cc(OC)c1OC
inactive: Potency [1] | Potency [2] | Potency [3] | Potency [4] | Potency [5] | Potency [6] | Potency [7] | Potency [8]

CCCCC(CC)CN=C(N)NC(N)=NCCCCCCN=C(N)NC(N)=NCC(CC)CCCC (centres undefined)
active: Potency [1] 21 µM | Potency [2] 8.41 µM | Potency [3] 1.06 µM | Potency [4] 1.68 µM | Potency [5] 5.31 µM | Potency [6] 9.78 µM | Potency [7] 10.6 µM | Potency [8] 21.1 µM

Cc1c(F)c(N2CCNC(C)C2)cc2c1c(=O)c(C(=O)O)cn2C1CC1 (centres undefined)
inactive: Potency [1] | Potency [2] | Potency [3] | Potency [4] | Potency [5] | Potency [6] | Potency [7] | Potency [8]

NC(CO)(CO)CO
inactive: Potency [1] | Potency [2] | Potency [3] | Potency [4] | Potency [5] | Potency [6] | Potency [7] | Potency [8]

Cc1ccnc(NS(=O)(=O)c2ccc(N)cc2)n1
inactive: Potency [1] | Potency [2] | Potency [3] | Potency [4] | Potency [5] | Potency [6] | Potency [7] | Potency [8]

OC(CCN1CCCCC1)(c1ccccc1)c1ccccc1
inactive: Potency [1] | Potency [2] | Potency [3] | Potency [4] | Potency [5] | Potency [6] | Potency [7] | Potency [8]

N[C@@H](CCC(=O)N[C@@H](CS)C(=O)NCC(=O)O)C(=O)O
inactive: Potency [1] | Potency [2] | Potency [3] | Potency [4] | Potency [5] | Potency [6] | Potency [7] | Potency [8]

CCCC(=O)Nc1ccc(OCC(O)CNC(C)C)c(C(C)=O)c1 (centres undefined)
inactive: Potency [1] | Potency [2] | Potency [3] | Potency [4] | Potency [5] | Potency [6] | Potency [7] | Potency [8]

NC(=O)c1cc[n+](CC2=C(C(=O)[O-])N3C(=O)[C@@H](NC(=O)Cc4cccs4)[C@H]3SC2)cc1
inactive: Potency [1] | Potency [2] | Potency [3] | Potency [4] | Potency [5] | Potency [6] | Potency [7] | Potency [8]

COC(=O)CCc1ccc(OCC(O)CNC(C)C)cc1 (centres undefined)
inactive: Potency [1] | Potency [2] | Potency [3] | Potency [4] | Potency [5] | Potency [6] | Potency [7] | Potency [8]

CC(O)C(=O)O (centres undefined)
inactive: Potency [1] | Potency [2] | Potency [3] | Potency [4] | Potency [5] | Potency [6] | Potency [7] | Potency [8]

c1ccc(CNCCNCc2ccccc2)cc1
inactive: Potency [1] | Potency [2] | Potency [3] | Potency [4] | Potency [5] | Potency [6] | Potency [7] | Potency [8]

CCCCN1CCCC1C(=O)Nc1c(C)cc(C)cc1C (centres undefined)
inactive: Potency [1] | Potency [2] | Potency [3] | Potency [4] | Potency [5] | Potency [6] | Potency [7] | Potency [8]

CCCCS(=O)(=O)N[C@@H](Cc1ccc(OCCCCC2CCNCC2)cc1)C(=O)O
inactive: Potency [1] | Potency [2] | Potency [3] | Potency [4] | Potency [5] | Potency [6] | Potency [7] | Potency [8]

CN1CCC[C@@H]1c1cccnc1
inactive: Potency [1] | Potency [2] | Potency [3] | Potency [4] | Potency [5] | Potency [6] | Potency [7] | Potency [8]

O=c1ccc2ccccc2o1
inactive: Potency [1] | Potency [2] | Potency [3] | Potency [4] | Potency [5] | Potency [6] | Potency [7] | Potency [8]

CCCCCCCCCCCCCCCCOP(=O)([O-])OCC[N+](C)(C)C
active: Potency [3] 8.41 µM | Potency [5] 6.68 µM
inactive: Potency [1] | Potency [2] | Potency [6]

CCCCOc1ccc(OCCCN2CCOCC2)cc1
inactive: Potency [1] | Potency [2] | Potency [3] | Potency [4] | Potency [5] | Potency [6] | Potency [7] | Potency [8]

C=C1C[C@H]2[C@@H]3C=C(C)C4=CC(=O)CC[C@]4(C)[C@H]3CC[C@]2(C)[C@@]1(OC(C)=O)C(C)=O
inactive: Potency [1] | Potency [2] | Potency [3] | Potency [4] | Potency [6] | Potency [7] | Potency [8]

Cc1ccc(O)c2ncccc12
inactive: Potency [1] | Potency [3]
active: Potency [2] 3.35 µM | Potency [5] 2.99 µM
